Measured values published in PubChem BioAssay AID1851 (National Center for Advancing Translational Sciences (NCATS), 2009).
Several values for one entry are separate records, joined by “and”; a condition that tells them apart may be missing. Equal entries are not always repeated. Hit rate of the full screen: of about 16,000 compounds, about 5,800 (36%) were called active. Another 23% or so got no clear call; they are omitted. Calls follow the shape of the dose curve; as a rule, active = well fitted curve in the direction sought with a large enough effect; inconclusive = small, poorly fitted or top-dose-only effect, or effect the other way; inactive = no such curve, though single readings can be large or run the other way. This is one part of the list. The source holds several records for some structures; these can differ, active in one and inactive in another.

Molecular target: Cytochrome P450 2C19 (Homo sapiens) (UniProt P33261)
Sequence (P33261 whole entry, looked up): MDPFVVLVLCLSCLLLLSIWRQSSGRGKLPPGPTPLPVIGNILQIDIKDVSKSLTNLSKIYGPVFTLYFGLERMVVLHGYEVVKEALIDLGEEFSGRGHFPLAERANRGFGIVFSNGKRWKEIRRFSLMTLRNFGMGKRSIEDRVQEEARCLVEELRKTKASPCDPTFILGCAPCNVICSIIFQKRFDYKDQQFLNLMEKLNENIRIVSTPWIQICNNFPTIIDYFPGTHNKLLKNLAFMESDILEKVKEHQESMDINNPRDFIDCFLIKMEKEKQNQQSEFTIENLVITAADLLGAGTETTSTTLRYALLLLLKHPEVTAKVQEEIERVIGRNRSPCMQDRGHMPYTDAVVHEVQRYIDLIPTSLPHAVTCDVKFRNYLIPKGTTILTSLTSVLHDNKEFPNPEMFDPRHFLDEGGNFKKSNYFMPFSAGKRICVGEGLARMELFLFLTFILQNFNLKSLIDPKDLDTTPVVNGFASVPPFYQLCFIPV
Assay: Cytochrome panel assay with activity outcomes
Settings: recombinant CYP, pro-luciferin dealkylation, luminescence, p450-cyp2c19; series mostly up to 57.1 µM
% is scaled to controls: 0 for no effect and ±100 for the full control effect.

| SMILES | AC50 | activity, negative = inhibition |
| --- | --- | --- |
| N[C@@H](Cc1ccccc1)P(=O)(O)O |  | -2.53% [at 11.4 µM] (inactive) |
| [N-]=[N+]=CC(=O)CC[C@H](N)C(=O)O |  | 0.0153% [at 11.4 µM] (inactive) |
| CC(C)COC(=O)OCN1C(=O)CN(CCN2CC(=O)N(COC(=O)OCC(C)C)C(=O)C2)CC1=O | inactive |  |
| CCCCCCCCCCCCCC(=O)O[C@H]1[C@@H](C)[C@@]2(O)[C@@H](C=C(CO)C[C@]3(O)C(=O)C(C)=C[C@@H]23)C2C(C)(C)[C@]21OC(C)=O (some centres undefined) | inactive |  |
| NC(N)=NCCN=C(N)N |  | -3.51% [at 11.4 µM] (inactive) |
| CNC(=O)OCC[N+](C)(C)C | inactive |  |
| COc1cc2c(cc1OC)[C@H](C)NCC2 |  | -21.2% [at 25.6 µM] (inactive) |
| O=C(Nc1ccccc1)N1CC[C@@]2(CCCN(C(=O)Oc3ccccc3)C2)C1 | inactive |  |
| COC(=O)[C@@H]1[C@@H]2C[C@H]3c4[nH]c5cc(OC)ccc5c4CCN3C[C@@H]2C[C@H](OC(=O)/C=C\c2cc(OC)c(OC)c(OC)c2)[C@H]1OC |  | 9.48% [at 25.6 µM] (inactive) |
| CCCCc1nc2ccccc2c(=O)n1-c1ccccc1[N+](=O)[O-] | 14.1 µM (active) |  |
| CCC(=O)O[C@@](Cc1ccccc1)(c1ccccc1)[C@@H](C)CN(C)C | inactive |  |
| c1csc(CN2CCCC3(CCNCC3)C2)n1 | inactive |  |
| CCCN(CCC)[C@@H]1CCc2cccc(O)c2C1 | inactive |  |
| C=C(CC1(CNP(=O)(c2ccccc2)c2ccccc2)CC1)c1ccccc1 | inactive |  |
| OCc1cnc[nH]1 | inactive |  |
| O=C1c2cc([N+](=O)[O-])ccc2-c2ccc3c4ccc5c6c(ccc(c7ccc1c2c73)c64)C(=O)c1cc([N+](=O)[O-])ccc1-5 |  | -4.82% [at 11.4 µM] (inactive) |
| CN1C(=O)CCS(=O)(=O)[C@@H]1c1ccc(Cl)cc1 | inactive |  |
| O=C1CCCCCC1C1(O)C(=O)Nc2ccc(Br)cc21 (centres undefined) | 4.47 µM (active) |  |
| O=[N+]([O-])c1cc(-c2ccc([As](=O)(O)O)cc2)ccc1[As](=O)(O)O |  | 22.9% [at 11.4 µM] (inactive) |
| Cc1ccc(N2C(=O)/C(=C/c3ccc(CN(CCC#N)S(C)(=O)=O)o3)C(=O)NC2=S)cc1C | 10 µM (active) |  |
| COC[C@H]1OC(=O)c2coc3c2[C@@]1(C)C1=C(C3=O)[C@H]2CCC(=O)[C@@]2(C)C[C@H]1OC(C)=O | inactive |  |
| NCCSC(c1ccccc1)c1ccccc1 | 1.26 µM (active) |  |
| O=C(Nc1ccc(Cl)cc1)Nc1nccs1 | 25.1 µM (active) |  |

| SMILES | AC50 | activity, negative = inhibition |
| --- | --- | --- |
| CC(C)(C)NC[C@H](O)c1cc(Cl)c(N)c(Cl)c1 |  | 29% [at 25.6 µM] (inactive) |
| O=C(Nc1ccc(Cl)cc1C(=O)c1ccccc1Cl)c1ccco1 | 2.82 µM (active) |  |
| O=C1CCCN1CC#CCN1CCCC1 | inactive and 158 nM (active) |  |
| CC[N+](CC)(CCNC(=O)C(=O)NCC[N+](CC)(CC)Cc1ccccc1Cl)Cc1ccccc1Cl | inactive |  |
| NC(=O)c1ccc(-c2nc(-c3ccc4c(c3)OCO4)c(-c3ccccn3)[nH]2)cc1 | 2.51 µM (active) |  |
| N=C1c2ccccc2CN1NC(=O)c1ccc(Cl)cc1 | inactive |  |
| CC12CN3CC(C)(CN(C1)C31CCSCC1)C2=O | inactive |  |
| Cc1nc2ccccc2c(=O)n1-n1cnnc1 | inactive |  |
| O=C(Nc1ccccc1)N1CCCC2(CCN(C(=O)Oc3ccccc3)CC2)C1 | inactive |  |
| CCOC(=O)Cn1cc(C(=O)c2ccccc2F)c2ccccc21 | 3.55 µM (active) |  |
| Nc1nc(OCc2ccccc2)c2[nH]cnc2n1 | 6.31 µM (active) |  |
| CCCN(CCC)C(=O)Cc1c(-c2ccc(Cl)cc2)nc2c(Cl)cc(Cl)cn12 | inactive |  |
| COc1cc(CNC(=O)CCCC/C=C\C(C)C)ccc1O | inactive and 6.31 µM (active) |  |
| Oc1cccc2cccnc12 |  | 31.2% [at 11.4 µM] (inactive) |
| O=C(c1ccccc1F)c1cn(CC(=O)N2CCOCC2)c2ccccc12 | 10 µM (active) |  |
| O=P(O)(O)c1ccccc1 (tested in a mixture with another compound) |  | 41.3% [at 11.4 µM] (inactive) |
| Nc1nc(N)c2nc(CNc3ccc(C(=O)N[C@H](CCC(=O)O)C(=O)O)cc3)cnc2n1 | inactive |  |
| CCN(CC)C1=NC(=[N+](CC)CC)c2ccccc21 | inactive |  |
| C[C@H](N)[C@H](O)c1ccc(O)c(O)c1 | inactive |  |
| CO[C@H]1[C@H](O)[C@H](O[C@@H]2[C@H](Oc3cccc4c(O)c5c(=O)oc6ccc(C)c7c(=O)oc(c34)c5c67)O[C@@H](C)[C@H](O)[C@H]2O)O[C@@H](C)[C@@H]1O |  | 22.4% [at 11.4 µM] (inactive) |
| O=C(c1ccccc1)[C@H]1[C@H](c2ccccc2[N+](=O)[O-])N1C1CCCCC1 (some centres undefined) |  | -82.8% [at 11.4 µM] (inactive) |
| CC(Oc1ccc(-c2ccccc2)cc1)C(=O)O (centres undefined) | 28.2 µM (active) |  |
| O=c1cccc2n1CC1CNC[C@H]2C1 | inactive |  |

| SMILES | AC50 | activity, negative = inhibition |
| --- | --- | --- |
| CC1=C(CC[C@H](C)CO)O[C@@H]2C[C@@H]3[C@H]4CC[C@H]5C[C@@H](O)CC[C@]5(C)[C@@H]4CC(=O)[C@@]3(C)[C@@H]12 |  | -3.33% [at 11.4 µM] (inactive) |
| Cc1ccc2c(c1)C1CN(C)CCC1N2C(=O)Nc1cccc(Cl)c1 (centres undefined) | 25.1 µM (active) |  |
| CN1CCN(c2cc(N3CCCC3)c([N+](=O)[O-])cc2F)CC1 | 7.94 µM (active) |  |
| NC(=O)CN1CCCC1=O | inactive |  |
| N[C@@H](CP(=O)(O)O)C(=O)O |  | 9.32% [at 11.4 µM] (inactive) |
| C=CCN1CCc2cccc3c2[C@@H]1Cc1ccc(O)c(O)c1-3 | inactive |  |
| c1ccc2cc(CC3=NCCN3)ccc2c1 | inactive |  |
| c1cncc([C@@H]2CCCCN2)c1 | inactive and 2 µM (active) |  |
| NCCc1c[nH]c2ccccc12 | inactive |  |
| CCOP(=O)(OCC)C(NC(C)=O)C(Cl)(Cl)Cl (centres undefined) | inactive |  |
| CC(C)(C)C(=O)CP(=O)(O)O |  | 34.5% [at 11.4 µM] (inactive) |
| CCC(=O)Nc1ccc(N2CCN(CC)CC2)c(Cl)c1 | inactive |  |
| c1ccc2sc(C3(N4CCCCC4)CCCCC3)cc2c1 | inactive |  |
| CCCN(CCC)C1Cc2cc(OC)c(OC)cc2C1 | inactive |  |
| CN(C(=O)Cc1ccc(Cl)c(Cl)c1)[C@@H](CN1CCCC1)c1cccc(OCC(=O)O)c1 | inactive |  |
| N=C(N)SCc1ccc(Cl)c2ccccc12 (tested in a mixture with another compound) |  | -27.8% [at 11.4 µM] (inactive) and -26.6% [at 11.4 µM] (inactive) |
| CC[C@H](C)C(=O)O[C@@H]1[C@H](O)[C@@H]2[C@H](CN3C[C@@H](C)CC[C@@H]3[C@@]2(C)O)[C@@H]2C[C@@]34O[C@@]5(O)[C@@H](OC(=O)[C@](C)(O)CC)CC[C@@]3(C)[C@H]5[C@H](OC(C)=O)[C@@H](OC(C)=O)[C@H]4[C@]12O |  | 14.3% [at 25.6 µM] (inactive) |
| CC[C@]1(C2=NCCN2)Cc2ccccc2O1 | inactive |  |
| O=C(O)[C@@H]1[C@H](C(=O)O)[C@]2(Cl)C(Cl)=C(Cl)[C@@]1(Cl)C2(Cl)Cl |  | -2.94% [at 11.4 µM] (inactive) |
| COc1ccc2[nH]c3c(c2c1)CCN=C3C | inactive |  |
| NC[C@@H](CC(=O)O)c1ccc(Cl)cc1 | inactive |  |
| C/C(O)=C(/C#N)C(=O)Nc1cc(Br)ccc1Br | inactive |  |
| Clc1cc(I)cc(Cl)c1NC1=NCCN1 | inactive |  |

| SMILES | AC50 | activity, negative = inhibition |
| --- | --- | --- |
| COc1cc(C(=O)OC2C[C@H]3CC[C@@H](C2)N3C)ccc1O (some centres undefined) |  | -26.6% [at 25.6 µM] (inactive) |
| CN1[C@@H]2CC[C@H]1CC(O)C2 (some centres undefined) | inactive |  |
| O=c1cc(-c2ccc(O)cc2)oc2c([C@H]3O[C@@H](CO)[C@@H](O)[C@@H](O)[C@@H]3O)c(O)cc(O)c12 | inactive |  |
| CNC(=O)Oc1ccc2c(c1)[C@@]1(C)CCN(C)[C@@H]1N2C | inactive |  |
| O=c1[nH]oc2c1CCNC2 | inactive |  |
| CC[C@]1(OC(=O)CN)C(=O)OCc2c1cc1n(c2=O)Cc2cc3ccccc3nc2-1 |  | 17% [at 11.4 µM] (inactive) |
| COc1c2c(cc3c1OCO3)CCN(C)C2 |  | -28.1% [at 25.6 µM] (inactive) |
| C[N+]1(C)CCN(c2ccccc2)CC1 | inactive |  |
| CCCCn1c(O)c(C=NCCN2CCCCC2)c(=O)[nH]c1=O | inactive |  |
| Oc1ccc2c3c1O[C@H]1c4c(c5ccccc5n4Cc4ccccc4)C[C@]4(O)[C@H](C2)N(CC2CC2)CC[C@@]314 | inactive |  |
| CC(C)[C@]1(O)[C@@H](OC(=O)c2ccc[nH]2)[C@]2(O)[C@@]3(C)C[C@@]4(O)O[C@@]5([C@H](O)[C@@H](C)CC[C@]35O)[C@]2(O)[C@]41C |  | 23.6% [at 11.4 µM] (inactive) |
| C[N+]1(C)[C@@H]2CC[C@H]1CC(OC(=O)c1c[nH]c3ccccc13)C2 (some centres undefined) | inactive |  |
| C[N+]1(C)[C@@H]2CC(OC(=O)[C@@H](CO)c3ccccc3)C[C@@H]1[C@H]1O[C@H]12 (some centres undefined) |  | 26.7% [at 11.4 µM] (inactive) |
| CN1C(=O)c2ccccc2Sc2ccc(C(=O)N3CCC4(CC3)OCCO4)cc21 | inactive |  |
| CNCCc1c[nH]c2ccc(O)cc12 | inactive |  |
| Cc1cc(OCC(=O)OC(C)C)c2c3c(c(=O)oc2c1)CCCC3 | 3.55 µM (active) |  |
| N#C/C(=C\c1ccc(O)c(O)c1)C(N)=S | inactive and 25.1 µM (active) |  |
| C[C@@]12CC[C@H]3[C@@H](CCC4=CC(=O)CC[C@]43C)[C@H]1CC[C@H]2C(=O)CO | inactive |  |
| CCCCC1(CCCC)C(=O)NC(=Nc2cccc(C)c2)NC1=O | 2.24 µM (active) |  |
| N[C@H](Cc1c[nH]c2ccccc12)P(=O)(O)O |  | 13.8% [at 11.4 µM] (inactive) |
